Source: PubChem BioAssay (National Center for Advancing Translational Sciences (NCATS))
Hits are enriched below; roughly 12% of the tested compounds scored in any of these assays.
Sm TGR block – qHTS Assay for the Inhibitors of Schistosoma Mansoni Peroxiredoxins; purified TGR, DTNB reduction, TNB absorbance 405 nm; hit rate 3% among 360,000; AID 485364, 2010; Schistosoma mansoni thioredoxin glutathione reductase (TGR), Q962Y6; Potency, µM (top dose mostly 114 µM), most hits filed as inhibitors; also: nearly all actives have a fitted effect of over 60% in size
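Kinetic colorimetric format: TGR-catalysed, NADPH-driven DTNB reduction monitored via TNB absorbance. Enzyme dispensed at 20 nM; compound exposure 15 min at room temperature before reaction start.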
Pf growth 96h – Primary qHTS for delayed death inhibitors of the malarial parasite plastid, 96 hour incubation; P. falciparum luciferase reporter growth, 96 h; Potency, µM (series often up to 28.7 µM), actives largely listed as inhibitors; hit rate 6.9% among 320,000; AID 504834, 2011
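P. falciparum expressing integrated firefly luciferase, in erythrocytes at 2% hematocrit, 0.05% parasitemia, incubated with compounds 96 h at 37 C, 5% CO2. Growth inhibition read as loss of luminescence; two-generation exposure targets delayed-death apicoplast inhibitors.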
Pf growth 48h – Primary qHTS for delayed death inhibitors of the malarial parasite plastid, 48 hour incubation; P. falciparum luciferase growth in erythrocytes, 48 h; hit rate 5.9% among 310,000; AID 504832, 2011; Potency, µM (highest dose often 28.7 µM), hits mostly inhibitors
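Parasite viability was followed by luminescence of a genomically integrated firefly luciferase. Cultures held 0.1% parasitemia at 2% hematocrit (final), incubated under 5% CO2 at 37 C.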
AmpC inh detg – qHTS Inhibitors of AmpC Beta-Lactamase (assay with detergent); P00811; AmpC hydrolysis of nitrocefin, absorbance 480 nm, 0.01% Triton; Potency, µM (series often up to 114 µM), usual class: inhibitors; hit rate 0.041% among 370,000; also: nearly all actives have a fitted effect of over 25% in size
Target sequence (P00811 whole entry, looked up): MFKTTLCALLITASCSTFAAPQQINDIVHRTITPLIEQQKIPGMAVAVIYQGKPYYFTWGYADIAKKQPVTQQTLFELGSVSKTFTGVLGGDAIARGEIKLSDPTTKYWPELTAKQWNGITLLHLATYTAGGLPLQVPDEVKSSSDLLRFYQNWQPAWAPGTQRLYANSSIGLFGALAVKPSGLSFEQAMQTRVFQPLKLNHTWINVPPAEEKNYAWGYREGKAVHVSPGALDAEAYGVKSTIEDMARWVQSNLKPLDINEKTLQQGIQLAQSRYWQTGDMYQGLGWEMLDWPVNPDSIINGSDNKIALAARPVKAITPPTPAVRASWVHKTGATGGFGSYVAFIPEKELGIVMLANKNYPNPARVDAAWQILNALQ
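AmpC (5.3 nM in the dispensed reagent) in 20 mM phosphate pH 7.0 with 0.01% (detergent screen) or 0.0001% Triton X-100 was preincubated with compounds for 15 min at room temperature. Nitrocefin was then added from an 800 uM solution, and hydrolysis was followed at 480 nm.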
SARS PLP yeast – qHTS of Yeast-based Assay for SARS-CoV PLP. Potency, µM (series often up to 32.9 µM), actives largely listed as activators. S. cerevisiae expressing SARS-CoV PLpro, growth rescue. hit rate 0.19% among 330,000; calls by dose curve; also: nearly all actives have a fitted effect of over 55% in size
AmpC inh no detg – qHTS Inhibitors of AmpC Beta-Lactamase (assay without detergent). Potency, µM (series often up to 57.1 µM), most hits filed as inhibitors. hit rate 0.52% among 330,000. AID 485341, 2010. P00811. AmpC nitrocefin hydrolysis, absorbance 480 nm, 0.0001% Triton; also: nearly all actives have a fitted effect of over 20% in size
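20 mM phosphate pH 7.0 + 0.01% (detergent screen) or 0.0001% Triton X-100; 5.3 nM AmpC reagent; cpd preinc 15 min RT; nitrocefin (800 uM stock) to start; A480 q20 s × 4 min; Activity was normalised to no-enzyme and no-compound control wells.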
Of the large screens only hits and unclear results are named; the others gave an inactive call. Unless noted, calls follow the shape of the dose curve; as a rule, active = well fitted curve in the direction sought with a large enough effect; inconclusive = small, poorly fitted or top-dose-only effect, or another doubt; inactive = no such curve, though single readings can be large; an effect the other way counts as inactive or inconclusive.

O=C(NC(=S)Nc1ccc2c(c1)OCCO2)c1ccco1	Sm TGR block 16µM
N#CC1=C(N)NC(SCc2ccccc2)=C(C#N)C12CCCCC2	none
O=C(CSc1nc2nc3c(cc2c(=O)n1-c1ccccc1)CCCC3)Nc1cccc2ccccc12	Pf growth 96h 5.9µM, Pf growth 48h 5.9µM
CC(=O)NC(C)c1nc2ccccc2n1Cc1ccccc1Cl (stereo unspecified)	none (no result: Pf growth 96h, Pf growth 48h, SARS PLP yeast, AmpC inh no detg)
Cn1cccc1/C=N\NC(=O)Cc1ccc(Br)c2ccccc12	AmpC inh detg inconclusive
COc1ccc(-n2nc(C(=O)NCC(=O)N3CCOCC3)c3ccccc3c2=O)cc1Cl	Pf growth 96h inconclusive
Cc1ccc(S(=O)(=O)N2CCCCC2c2cccnc2)c(C)c1C (stereo unspecified)	Pf growth 96h 0.33µM, Pf growth 48h inconclusive
CCc1nc(SCC(=O)Nc2ccccc2OC)c2c(C)c(C)sc2n1	Pf growth 48h 13.1µM, AmpC inh detg inconclusive
CCS(=O)(=O)Nc1ccc(C2=NN(C(=O)c3ccco3)C(c3ccc(C)cc3)C2)cc1 (stereo unspecified)	Pf growth 96h inconclusive, Pf growth 48h 10µM
CCN(CC)CCN(Cc1cc2ccc(C)c(C)c2[nH]c1=O)C(=S)NCc1ccco1	Pf growth 96h inconclusive, Pf growth 48h 10µM
COC(=O)c1ccc(NC(=O)c2cccc(NC(=O)c3ccccc3)c2)cc1	Pf growth 96h 8.3µM, AmpC inh detg inconclusive
O=C(O)CN1CCN(Cc2ccccc2F)C1=O	none
CCN(c1ccccc1)S(=O)(=O)c1cccc(C(=O)N2CCN(S(=O)(=O)c3ccccc3)CC2)c1	Pf growth 96h 8.28µM, Pf growth 48h inconclusive
COc1cc(NS(=O)(=O)c2ccc(NC(=S)NC(=O)c3sc4ccccc4c3Cl)cc2)nc(OC)n1	Pf growth 96h 12µM
Cc1ccc(C)c(S(=O)(=O)N2CCN(C(=O)CCc3nc4ccccc4c(=O)[nH]3)CC2)c1	Pf growth 96h 10.4µM, Pf growth 48h inconclusive
CCCCCOc1ccc(/C=C/C(=O)Nc2sc(C)c(C)c2C(=O)OCC)cc1OC	none (no result: Pf growth 96h, Pf growth 48h, SARS PLP yeast, AmpC inh no detg)
CC1CCCN(CC(=O)Nc2ccc(S(=O)(=O)N3CCCCC3)cc2)C1 (stereo unspecified)	Pf growth 96h 9.3µM, Pf growth 48h inconclusive
CCN(CC)C(=O)c1sc(NC(=O)C(C)Sc2nc(-c3ccccc3)cc(C(F)(F)F)n2)c(C(=O)OC)c1C (stereo unspecified)	none (no result: Pf growth 96h, Pf growth 48h, SARS PLP yeast, AmpC inh no detg)
CCOC(=O)c1c(/N=C/c2cccc(C)c2O)sc2c1CCN(C)C2	Pf growth 96h 1.65µM, Pf growth 48h inconclusive
COc1ccc2cc(C(C)CO)ccc2c1 (stereo unspecified)	none (no result: Sm TGR block, AmpC inh detg, SARS PLP yeast, AmpC inh no detg)
COc1ccc(Cc2nc(-c3ccc(-n4cccc4)cc3)no2)cc1	Pf growth 96h inconclusive
COc1ccc(-c2cn(-c3ccc(OC)cc3)c3[n+]2-c2ccccc2CC3)cc1	Pf growth 96h 0.415µM, Pf growth 48h 1.17µM
Cc1ccc(S(=O)(=O)N2CCN(C(=O)c3ccc(Br)o3)CC2)c(C)c1	Pf growth 96h inconclusive, Pf growth 48h 6.57µM
COCc1ccc(CN2CCC(CO)(CC3CCCCO3)CC2)o1 (stereo unspecified)	Pf growth 96h inconclusive
CCCCCCC[N+](CC)(CC)CCCCc1ccc(Cl)cc1	Pf growth 96h 0.47µM, Pf growth 48h 0.47µM (no result: SARS PLP yeast)
Cc1cc(C(=O)c2ccccc2)c(NC(=O)CN2CCOCC2)s1	AmpC inh detg inconclusive (no result: SARS PLP yeast)
CCN(CC)CCC(c1ccc(N(C)C)cc1)c1c(OC)cc(OC)c2ccc(=O)oc12 (stereo unspecified)	Pf growth 96h inconclusive, Pf growth 48h 12µM
CCCn1c(CCC(=O)Nc2ccc(C)c(Cl)c2)nc2cccnc21	none (no result: Pf growth 96h, Pf growth 48h, SARS PLP yeast, AmpC inh no detg)
O=c1c2oc3ccccc3c2n(Cc2cccc(F)c2)c(=O)n1Cc1ccc2c(c1)OCO2	none (no result: Pf growth 96h, Pf growth 48h, SARS PLP yeast, AmpC inh no detg)
CO[C@H]1C=CO[C@@]2(C)Oc3c(C)c(O)c4c(O)c(c5c(c4c3C2=O)NC2(CCN(CC(C)C)CC2)N=5)=NC(=O)C(C)=CC=C[C@H](C)[C@H](O)[C@@H](C)[C@@H](O)[C@@H](C)[C@H](OC(C)=O)[C@@H]1C	none (no result: Pf growth 96h, Pf growth 48h)
